PubChem BioAssay AID720553 (National Center for Advancing Translational Sciences (NCATS), 2013)
About 3,300 (0.97%) of roughly 340,000 compounds were called active. Shown is part of a subset that was picked to be rich in actives. Unmarked numbers belong to inactive results.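 How the source made its calls: active means maximum activity change below -70%; inconclusive means maximum activity change from -70% to -50%; inactive means maximum activity change above -50%.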

test system: Potassium voltage-gated channel subfamily H member 2, brain isoform KCNH2 3.1 (human); test: qHTS for Inhibitors of KCHN2 3.1: Mutant qHTS; conditions: U2OS KCNH2 3.1, thallium flux FluxOr; active compounds read low
In short: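 U2OS cells transduced with KCNH2 3.1 mutant virus (1.77 x 10^8 /mL, 4 h), plated overnight at 37 C, loaded 45 min with FluxOr dye plus Red40 quencher. Thallium flux rate constant from kinetic reads after stimulation buffer, normalised to controls.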
On the % scale 0 is the no-effect control and ±100 the full control effect.

**Q.** With `O=C1[C@H]2[C@@H](c3ccc(F)cc3)N3C(=O)N(c4ccc(C(F)(F)F)cc4)C(=O)[C@@]3(Cc3ccccc3)[C@H]2C(=O)N1C1CCCCC1` as the compound, how does the activity change read?
**A.** -14.9%

**Q.** With `CN(CCN1CCOCC1)Cc1nc(-c2ccc3c(c2)OCO3)no1` as the compound, how does the activity change read?
**A.** 3.94%

**Q.** With `Cc1ccc(C(=O)NC(C)C(c2cccs2)N2CCOCC2)cc1C` (stereo not drawn) as the compound, how does the activity change read?
**A.** 2.91%

**Q.** Which activity change does the source give for `CCOC(=O)C(C(=O)c1ccccc1)C(c1ccccc1)c1nccc2ccccc12` (stereo not drawn) here?
**A.** -15.2%

**Q.** With `O=C(C1CCN(C2CCN(Cc3ccc4cc(F)ccc4n3)CC2)CC1)N1CCCC1` as the compound, how does the activity change read?
**A.** -46.6%

**Q.** With `Cc1ccc(-n2c(SCC(=O)Nc3ccc4c(c3)OCO4)nnc2-c2ccccn2)cc1` as the compound, how does the activity change read?
**A.** 1.11%

**Q.** Which activity change does the source give for `COc1ccc(CN2CCNC(=O)C2CC(=O)NCc2cn[nH]c2-c2ccccc2)c(F)c1` (stereo not drawn) here?
**A.** -3.5%

**Q.** `N#CC1(Nc2ccc3c4c(cccc24)CC3)CCCCC1` was tested. Which activity change did it give?
**A.** 0.638%

**Q.** Which activity change does the source give for `O=C(CCN1CCN(C/C=C/c2ccccc2)CC1)Nc1cccc(F)c1` here?
**A.** -109% (active)

**Q.** For `Cc1ccc(NC(=O)CN(C)C(=O)c2cccc(S(=O)(=O)N3CCCC3)c2)cc1`, which activity change is on record?
**A.** 4.37%

**Q.** `CCOC(=O)c1c(NC(=O)COC(=O)c2ccc(S(=O)(=O)C(F)F)cc2)sc(C(=O)N(C)C)c1C` was tested. Which activity change did it give?
**A.** -12.2%

**Q.** How did the activity change turn out when `C[C@H]1CN([C@@H](C)CO)C(=O)CCCn2cc(nn2)CO[C@@H]1CN(C)S(=O)(=O)c1cccc(C#N)c1` was run?
**A.** -14.5%

**Q.** `COCCCn1c(C(=O)NC2CCCCC2)cc2c(=O)n3cccc(C)c3nc21` was tested. Which activity change did it give?
**A.** 5.72%

**Q.** Which activity change does the source give for `Cc1ccc(NC(=O)CSc2nnc(-c3cnccn3)n2Cc2ccco2)cc1C` here?
**A.** 3.68%

**Q.** With `CCCC(NC(=O)c1ccccc1)c1nc2ccccc2n1Cc1ccc(C(=O)OC)o1` (stereo not drawn) as the compound, how does the activity change read?
**A.** -82% (active)

**Q.** For `CC12C(=O)N(c3ccccc3)C(=O)C1C(c1ccccc1)N1CCCN12` (stereo not drawn), which activity change is on record?
**A.** 2.73%

**Q.** With `O=S1(=O)CCN(Cc2ccccc2)CC1` as the compound, how does the activity change read?
**A.** -7.16%

**Q.** With `C[C@@H]1CN([C@@H](C)CO)C(=O)c2cc(Br)cnc2O[C@H]1CN(C)Cc1ccc(-c2ccccc2)cc1` as the compound, how does the activity change read?
**A.** -85.7% (active)

**Q.** For `CCCCC(=O)Nc1ccc(C(=O)NCCCn2ccnc2)cc1`, which activity change is on record?
**A.** 4.23%

**Q.** Which activity change does the source give for `O=C1c2ccccc2-c2ccccc2NC1O` (stereo not drawn) here?
**A.** 2.59%

**Q.** Which activity change does the source give for `CCN1C(=O)[C@H]2[C@@H](c3ccc(C(F)(F)F)cc3)N[C@]3(CCCN(Cc4ccc(Br)cc4)C3=O)[C@H]2C1=O` here?
**A.** -2.79%

**Q.** For `CCCCN1C(=O)C(CC(=O)NC(c2ccccc2)c2ccccc2)CC(C(=O)N2CCOCC2)=C1C` (stereo not drawn), which activity change is on record?
**A.** -3.63%

**Q.** Which activity change does the source give for `Cc1ccccc1S(=O)(=O)N1[C@@H](c2cccc(Cl)c2)C(C(=O)O)=CC[C@H]1c1ccc(Cl)cc1` here?
**A.** 10%

**Q.** With `C[C@H](NC(=O)c1nc[nH]c1C(=O)NCC(=O)OC(C)(C)C)C(=O)OCc1ccccc1` as the compound, how does the activity change read?
**A.** -109% (active)

**Q.** For `CN(Cc1c(F)cccc1Cl)C(=O)COC(=O)Cn1cnc2ccccc2c1=O`, which activity change is on record?
**A.** 2.53%

**Q.** `Cc1ccccc1NC(=O)c1cnn(-c2ccccc2)c1NC(=O)c1ccco1` was tested. Which activity change did it give?
**A.** 11.4%

**Q.** For `CN(CC#CCC(c1ccccc1)c1ccccc1)C(C)(C)C`, which activity change is on record?
**A.** -77% (active)

**Q.** Which activity change does the source give for `CCN(CC)C(=O)C1=C(C)N(Cc2ccc(F)cc2)C(=O)C(CC(=O)NC2CCCC2)C1` (stereo not drawn) here?
**A.** -23.9%

**Q.** With `CN1OC[C@@H]2CN[C@H](c3ccc(-c4ccccc4)cc3)C[C@@H]21` as the compound, how does the activity change read?
**A.** -8.66%

**Q.** `COc1ccc(-c2csc(Nc3cccc(C)n3)n2)cc1OC` was tested. Which activity change did it give?
**A.** -0.0615%

**Q.** With `CC(C)N(Cc1ccccc1)C(=S)Nc1ccc(OC(F)F)cc1` as the compound, how does the activity change read?
**A.** -14.2%

**Q.** With `CC(C)N(Cc1nc(-c2ccc3c(c2)OCO3)no1)CC1CCC(=O)N1` (stereo not drawn) as the compound, how does the activity change read?
**A.** -93.2% (active)

**Q.** For `O=C(/C=C/c1ccc(Cl)cc1)N1CCN(c2ccccc2[N+](=O)[O-])CC1`, which activity change is on record?
**A.** -108% (active)

**Q.** `O=C1c2ccccc2C(=O)c2c1cccc2N1CCN(Cc2ccccc2)CC1` was tested. Which activity change did it give?
**A.** -89.4% (active)

**Q.** With `CCc1ccccc1OCC(=O)Nc1nnc(C2CC2)s1` as the compound, how does the activity change read?
**A.** -8.55%

**Q.** How did the activity change turn out when `C=CCn1nc(C(=O)OCC)cc1-c1sc(NC(=O)c2ccccc2)nc1C` was run?
**A.** 21.3%

**Q.** Which activity change does the source give for `CC1(C)Cc2cccc(OCC(=O)N3CCN(c4ccc([N+](=O)[O-])cc4)CC3)c2O1` here?
**A.** -91.8% (active)

**Q.** Which activity change does the source give for `COc1ccc(C2=NS(=O)(=O)N(C)C(C(=O)NC(C)c3ccccc3)=C2)cc1` (stereo not drawn) here?
**A.** -85% (active)

**Q.** With `CSc1ncc(C(=O)NCCCc2ccccc2)c(C)n1` as the compound, how does the activity change read?
**A.** 17.9%

**Q.** For `CCOC(=O)C1CCN(C(=O)COc2cc(C)c(Br)c(C)c2)CC1`, which activity change is on record?
**A.** -6.53%

**Q.** For `COc1cc2ccc(C(C)=O)c(O)c2cc1OC`, which activity change is on record?
**A.** 5.97%

**Q.** `COc1cccc(CC2(CO)CCCN(CC3=Cc4cc(OC)ccc4OC3)C2)c1` (stereo not drawn) was tested. Which activity change did it give?
**A.** -14.2%

**Q.** With `COc1ccccc1NC(=O)C(CC(=O)O)Cc1cc(C)cc(C)c1` (stereo not drawn) as the compound, how does the activity change read?
**A.** 12.9%

**Q.** For `O[C@@H]1C[C@H](c2ccccc2)N(Cc2cccs2)C[C@H]1n1cc(C2CC2)nn1`, which activity change is on record?
**A.** -10.3%

**Q.** Which activity change does the source give for `O=C(CCCN1CCc2[nH]c3ccc(F)cc3c2C1)c1ccc(F)cc1` here?
**A.** -92% (active)

**Q.** For `CCN(CC)CCN(C(=O)c1ccc2c(c1)CCCC2)c1nc2c(OC)cccc2s1`, which activity change is on record?
**A.** -48.3%

**Q.** Which activity change does the source give for `O=C1CC[C@@H](C(=O)N2CSC[C@@H]2C(=O)Nc2ccc(C(F)(F)F)cc2)N1` here?
**A.** 0.48%

**Q.** For `O=C(Nc1ccc(N2CCOCC2)c(Cl)c1)c1ccc(S(=O)(=O)N2CCOCC2)cc1`, which activity change is on record?
**A.** -3.05%

**Q.** Which activity change does the source give for `CC(C)c1c(C(=O)N/N=C/c2ccc(-c3ccccc3)cc2)nnn1-c1nonc1N` here?
**A.** -1.92%

**Q.** `COc1cccc(CC2(CO)CCCN(Cc3nc(-c4cccs4)oc3C)C2)c1` (stereo not drawn) was tested. Which activity change did it give?
**A.** -14.6%

**Q.** Which activity change does the source give for `CCOc1ccc(CC(=O)NC2CCN(Cc3ccccc3)CC2)cc1` here?
**A.** 19.9%

**Q.** With `C=CCN1CCN(c2ccncc2S(=O)(=O)N2CCN(C)CC2)CC1` as the compound, how does the activity change read?
**A.** -3.97%

**Q.** For `CCCCCCNC(=O)O[C@H]1CN(C(=O)OC(C)C)N(C(=O)OC(C)C)[C@@H]2CN(S(=O)(=O)c3ccc(C)cc3)C[C@]12O`, which activity change is on record?
**A.** 0.662%

**Q.** Which activity change does the source give for `Cc1ccc(NC(=S)N/N=C2/CCCc3c(C)cc(C)cc32)cc1` here?
**A.** -3.22%

**Q.** For `CCCC[C@@H]1CN=C(N)N1CCc1cccc(F)c1`, which activity change is on record?
**A.** 17.6%

**Q.** With `COc1ccc(/C=C2\SC(=S)N(CCC(=O)N3CCOCC3)C2=O)cc1OC` as the compound, how does the activity change read?
**A.** -2.83%

**Q.** With `CNC(=O)c1ccc(CN(C)C(=O)c2cc(C3CC3)nc3c2cnn3C(C)C)cc1` as the compound, how does the activity change read?
**A.** 6.55%

**Q.** With `Cc1ccc(S(=O)(=O)N2C[C@H]3n4c(=O)ccc(=O)n4C[C@H](OC(=O)NC4CCCC4)[C@@]3(O)C2)cc1` as the compound, how does the activity change read?
**A.** -5.45%
